Laboratory results as given in PubChem BioAssay AID720595 (Broad Institute, 2013).
Measured potencies and affinities stand elsewhere. Activity calls are given as the source filed them.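 How the source made its calls: active means every repeat test gives a fitted half-maximal cytotoxic concentration no higher than twice the top valid dose; inconclusive means repeats disagree, or a flat partial loss or poor fit; inactive means the rest, including signal rising instead.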

Assay: ATP-based viability loss in HEK293T cells – cell-based, CellTiter-Glo luminescence, dry powder, set 2, cytotoxicity control, dose response (AID 720595)
Settings: 72 h; series mostly up to 26 µM

| Structure (SMILES) | outcome |
| --- | --- |
| c1ccc(-c2nc(-c3ccncc3)n[nH]2)nc1 | inactive |
| COc1ccc(-c2nnc(NC(=O)c3ccc(S(=O)(=O)N4CCC(C)CC4)cc3)o2)cc1 | inactive |
| Cc1cccc(NC(=O)CSc2ccc(-c3ccccn3)nn2)c1C | inactive |
| O=C(Nc1nc(-c2ccccn2)cs1)c1ccc(S(=O)(=O)N2CCOCC2)cc1 | inactive |
| O=C(CSc1ccc(-c2ccccn2)nn1)Nc1nccs1 | inactive |
| O=C(CSc1ccc(-c2ccccn2)nn1)NC1CCCCC1 | inactive |
| COC(=O)c1ccc(NC(=O)CSc2ccc(-c3ccccn3)nn2)cc1 | inactive |
| CC1CCN(S(=O)(=O)c2ccc(C(=O)Nc3nnc(-c4cccs4)o3)cc2)CC1 | inactive |
| Cc1nnc(NC(=O)c2ccc(S(=O)(=O)N3CCCCC3)cc2)o1 | inactive |
| Nc1nc(-c2ccccn2)nc(N)c1Cc1ccc(Cl)cc1Cl | inactive |
| O=C(Nc1nc(-c2ccncc2)cs1)c1cccc(S(=O)(=O)N2CCOCC2)c1 | inactive |
| CC1CCN(S(=O)(=O)c2ccc(C(=O)Nc3nnc(-c4ccno4)o3)cc2)CC1 | inactive |
| CC1CCN(S(=O)(=O)c2ccc(C(=O)Nc3nnc(C4CC4)o3)cc2)CC1 | inactive |
| CC(C)Cc1nnc(NC(=O)c2cccc(S(=O)(=O)N3CCOCC3)c2)s1 | inactive |
| O=C(Nc1nnc(C2=COCCO2)o1)c1ccc(S(=O)(=O)N2CCCCC2)cc1 | inactive |
| FC(F)(F)c1cc(-c2nn[nH]n2)cc(C(F)(F)F)c1 | inactive |
| CC1CC(C)CN(S(=O)(=O)c2ccc(C(=O)Nc3nnc(C4=COCCO4)o3)cc2)C1 (centres undefined) | inactive |
| O=C(CSc1ccc(-c2ccccn2)nn1)N1CCCC1 | inactive |
| Cc1ccc(C(=O)Nc2nc(-c3ccccc3)cs2)o1 | inactive |
| O=C(Nc1nc(-c2ccncc2)cs1)c1ccco1 | inactive |
| Cc1c(C(=O)N(C)C)sc2nc(-c3ccccn3)[nH]c(=O)c12 | inactive |
| Cc1ccc(S(=O)(=O)CCc2nnc(NC(=O)c3ccccc3)s2)cc1 | inactive |
| Cc1ccc(C(=O)Nc2nc(-c3ccccn3)cs2)cc1S(=O)(=O)N1CCOCC1 | inactive |
| CC1CCN(S(=O)(=O)c2ccc(C(=O)Nc3nnc(-c4ccccn4)o3)cc2)CC1 | inactive |
